TDP1 cell CPT: growth inhibition of DT40 Tdp1-/-;hTDP1 cells with camptothecin (screen for TDP1 inhibitors); chicken DT40 Tdp1-/-;hTDP1 cells + 20 nM CPT, ATP luminescence, 48 h; Potency, µM (highest dose often 46.2 µM), without a hit: at the highest dose activity change, negative = growth inhibition, actives largely listed as inhibitors; AID 686979; hit rate 12% among 420,000; note: nearly all actives have a fitted effect of over 55% in size
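Chicken DT40 Tdp1-/- cells complemented with human TDP1, 400 cells/well, exposed to compounds plus 20 nM camptothecin for at least 48 h at 37 C; viability read as ATP content by CellTiter-Glo luminescence.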
RORg inh: ROR gamma (mouse) transcription inhibition | P51450 | hit rate 5.4% among 310,000 | Potency, µM (highest dose often 53.6 µM), for the others: at the top dose activity change, negative = inhibition, actives largely listed as inhibitors | AID 2551 | Drosophila S2 Gal4-RORgamma UAS-luciferase reporter, 20 h; note: nearly all actives have a fitted effect of over 60% in size
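Luminescence from a UAS-regulated Photinus luciferase reporter in stably transfected Drosophila Schneider cells is measured; decreased signal marks ROR gamma inhibition. Fusion expression is induced by 700 uM copper sulfate for 20 hr.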
Gal4-VP16 FLuc: Gal4-VP16 reporter inhibition counter-screen | Drosophila S2 Gal4-VP16 UAS-luciferase, luminescence, 20 h | Potency, µM (series often up to 53.6 µM), inactives show at the top dose activity, negative = inhibition, hits mostly inhibitors | hit rate 3.5% among 310,000;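 note: Gal4-VP16 expression switched on by copper sulfate through the metallothionein promoter; nearly all actives have a fitted effect of over 50% in size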
DT40 TDP1 no CPT: qHTS for Inhibitors of human tyrosyl-DNA phosphodiesterase 1 (TDP1): qHTS in cells in absence of CPT; DT40 Tdp1-/- hTDP1 cells, no CPT, ATP luminescence, 48 h; Potency, µM (top dose mostly 46.2 µM), for the others: at the highest dose activity change, negative = growth inhibition, most hits filed as inhibitors; hit rate 15% among 420,000; note: nearly all actives have a fitted effect of over 55% in size
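Cells were dispensed at 400 per well, compounds added by pin tool, plates incubated ≥48 hr at 37 °C, then CellTiter-Glo added for 30 min at room temperature before luminescence reading. Line: DT40 Tdp1-/- complemented with hTDP1; camptothecin omitted.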
ELG1 DNA repair: ELG1-dependent DNA repair inhibition | AID 504467 | hit rate 2.3% among 330,000 | Potency, µM (highest dose often 46.1 µM), without a hit: at the top dose activity change, negative = inhibition, most hits filed as inhibitors | HEK293T ELG1-luciferase reporter, luminescence, 16 h; DNA damage induced by 5-fluorouridine; note: nearly all actives have a fitted effect of over 55% in size
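Reporter activity after DNA damage by 5-fluorouridine is monitored. Compound-treated cells incubate 16 hr at 37 °C, then ONE-Glo is added for 30 min before luminescence reading.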
12-LOX inh: inhibitors of human 12S-lipoxygenase ALOX12; hit rate 1.1% among 580,000; Potency, µM (series often up to 108 µM), without a hit: top-dose activity change, negative = inhibition, actives largely listed as inhibitors; purified 12hLO, xylenol orange hydroperoxide absorbance; AID 1671190
Target sequence (P18054 whole entry, looked up): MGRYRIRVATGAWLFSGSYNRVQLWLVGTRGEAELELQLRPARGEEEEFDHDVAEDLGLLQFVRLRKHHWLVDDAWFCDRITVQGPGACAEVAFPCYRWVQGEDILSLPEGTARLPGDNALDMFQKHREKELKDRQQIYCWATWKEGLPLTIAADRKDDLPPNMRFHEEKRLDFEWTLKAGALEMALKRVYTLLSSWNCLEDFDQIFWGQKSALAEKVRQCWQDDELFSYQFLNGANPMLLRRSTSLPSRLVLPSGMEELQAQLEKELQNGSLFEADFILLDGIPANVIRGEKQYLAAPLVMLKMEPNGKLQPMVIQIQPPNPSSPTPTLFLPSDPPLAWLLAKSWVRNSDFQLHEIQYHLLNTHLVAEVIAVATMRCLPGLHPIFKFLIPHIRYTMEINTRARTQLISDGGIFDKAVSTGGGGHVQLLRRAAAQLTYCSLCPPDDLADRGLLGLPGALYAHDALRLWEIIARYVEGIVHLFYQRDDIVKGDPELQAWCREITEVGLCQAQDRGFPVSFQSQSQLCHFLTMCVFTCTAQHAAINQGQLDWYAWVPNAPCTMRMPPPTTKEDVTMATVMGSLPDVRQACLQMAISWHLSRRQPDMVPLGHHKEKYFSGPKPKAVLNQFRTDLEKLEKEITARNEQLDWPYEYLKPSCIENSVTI
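Purified human 12hLO at 150 nM in 25 mM Hepes, 0.01% Triton X-100, pH 7.0, preincubated 15 min at room temperature with compound. Reaction started with 40 uM arachidonic acid, 30 min at room temperature. Hydroperoxide measured by Fe-xylenol orange, 573/405 nm absorbance ratio.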
Starred values were filed as active, the others as inactive; ? = inconclusive; . = not tested or not shown; [ ] = dose if it differs, or a comment. This is a sample that favours compounds with a hit; in the whole collection about 15% have one here. Calls come from the whole dose curve; as a rule, active = well fitted curve in the direction sought with a large enough effect; inconclusive = small, poorly fitted or top-dose-only effect, or another doubt; inactive = no such curve, though single readings can be large; an effect the other way counts as inactive or inconclusive. % is set by controls: 0 for no effect and ±100 for the full control effect; potency is the fitted concentration of half-maximal effect.

SMILES | TDP1 cell CPT | RORg inh | Gal4-VP16 FLuc | DT40 TDP1 no CPT | ELG1 DNA repair | 12-LOX inh
Cn1c(CN2CCN(c3ccccc3NC(=O)Nc3ccccc3)CC2)nc2ccccc21 | . | . | . | . | . | -28%
Cc1ccc(Cn2c(C3CCN(C(=O)Cc4ccccc4)CC3)n[nH]c2=O)cc1 | . | . | . | . | . | -14%
CNC(=S)NNC(=O)c1ccc(=O)n(Cc2ccc(Cl)cc2Cl)c1 | ? | 13µM* | ? | ? | ? | 7%
O=C(c1ccccc1)C1CCN(C(=O)C2CCC(=O)N(Cc3ccccc3F)C2)CC1 (configuration not stated) | 16µM* | 33% | 10% | 21µM* | -2% | 5%
CC(NC(=O)Cn1nc(-c2ccc(F)cc2)oc1=O)c1ccccc1 (configuration not stated) | . | . | . | . | . | 16%
COCCC(=O)N1CCc2oc(C)c(C(=O)N(C)C)c2C1 | . | . | . | . | . | 12%
COc1ccc(NC(=O)Cn2cccc2-c2nc(-c3ccc4c(c3)OCO4)no2)cc1 | . | . | . | . | . | -9%
O=C(/C=C/c1ccc(Cl)cc1)c1cccnc1 | 5.8µM* | ? | 20µM* | 8.2µM* | ? | ?
Fc1ccc(-c2cc3nc(-c4ccccc4)cc(N4CCN(CCN5CCOCC5)CC4)n3n2)cc1 | 12µM* | -27% | -15% | 7.3µM* | ? | ?
O=C(C#Cc1ccccc1)c1ccccc1 | 0.73µM* | . | . | 0.58µM* | . | -12%
CC(=O)Nc1ccc(CN2CCn3c(nnc3-c3cccnc3)C2)cc1 | . | . | . | . | . | 6%[6.33 µM]
Cc1ccc(NC(=O)c2oc3ccccc3c2NC(=O)Cc2ccccc2)cc1 | 16µM* | . | . | ? | . | 0%
CC(C)(C)NC(=O)C(c1ccc(-c2ccccc2)cc1)N(C[C@H]1CC[C@@H]([C@@H]2CC[C@H](CO)O2)O1)C(=O)c1cccc(Cl)c1 (some centres not stated) | ? | . | . | ? | ? | 1%
COc1ccc(CN2CCN(S(=O)(=O)c3cc(OC)ccc3OC)CC2)cc1 | . | . | . | . | . | -13%
Cc1cc(C[C@@H]2COC[C@@H]2NC(=O)CCn2c(C)cc3ccccc32)on1 | . | . | . | . | . | 116%
O=C(c1ccc2c(c1)OCO2)N1CCC(N2CCOCC2=O)CC1 | . | . | . | . | . | 9%[6.33 µM]
CCOC(=O)N1CCN(CC(=O)Nc2oc3ccccc3c(=O)c2-c2ccccc2)CC1 | . | . | . | . | . | 3%
Cc1ccc(C(c2nnnn2CC2CCCO2)N2CCN(c3cccc(C)c3C)CC2)cc1 (configuration not stated) | ? | 43% | 3% | 23µM* | ? | 15%
O=C(c1cccc([N+](=O)[O-])c1)N1CCN(c2ccc(Cl)cc2)CC1 | 21µM* | ? | -7% | 15µM* | -12% | -22%
Cn1c(-c2ccc3c(c2)OCO3)cnc1NCc1cccc(O)c1 | -19% | -23% | 4% | ? | 4% | 11µM*
CSc1nnc(Cn2c(=O)sc3ccccc32)n1-c1cccc(Cl)c1 | ? | 12% | -2% | ? | 11% | 20%
COc1ccc(C2NC(=S)N3C(c4ccc(OC)cc4)NC(=S)N23)cc1 (configuration not stated) | ? | -33% | -6% | 16µM* | ? | ?
Cc1cc(C)n(-c2nc(C)c(C)c(=O)n2CC(=O)Nc2ccc([N+](=O)[O-])cc2)n1 | ? | . | . | 21µM* | . | -18%
COc1ccc(NC(=O)C2(C)CCN2C(=O)Cc2ccc(Cl)cc2Cl)cc1OC (configuration not stated) | 18µM* | . | . | 21µM* | . | ?
COc1ccc(CNc2cc(-c3ccccc3C)ncn2)c(OC)c1 | ? | 68% | -6% | ? | . | ?
COc1ccccc1C(CCN(Cc1ccccc1)C(C)=O)c1ccco1 (configuration not stated) | ? | ? | 0% | 16µM* | ? | 10%
O=C(NNC(=O)c1ccco1)c1ccco1 | 4% | . | . | -8% | . | 3%
COc1cccc(/C=C/C(=O)OCC(=O)Nc2cccc(S(=O)(=O)N(C)C)c2)c1 | -5% | -1% | -3%[10 µM] | -18% | 9% | -3%

High-throughput results from PubChem BioAssay.
